Measured values reported in the supplement of paper PMC6555819.

These sequences were tested on VDR:RXRa (NR concentration 270 nM, RXRa partner concentration 90 nM) (assay: PBM binding z-score (relative to random genomic background probes); higher = stronger binding; sequences stand for … in GC…GCGATTGACAGCGTAGAATGAAGG).
Procedure: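 Protein-binding microarray (Agilent 4x180K custom design, double-stranded 60-nt probes: 5' GC cap, 34-nt variable region, 24-nt constant primer region; full probe sequence given). Purified or IVT nuclear receptor:RXRα heterodimers (3:1 NR:RXRα, mostly 270:90 nM) or homodimers were incubated for 1 h in PBS with 2% milk and no ligand, then detected with Alexa488 antibodies. Fluorescence from o1-orientation probes (~5 replicates averaged) was converted to z-scores against 500 random hg19 background probes. Variable regions are seed direct-repeat (DR0–DR5) sites, all their single-nucleotide variants and half-site ablations.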

Row | Sequence | PBM binding z-score
1 | TCATATAGGTAATACAGGTGATAGTCGGCATCTA | 1.04
2 | ACTAGCAGGCCAACGGTCACTCAAGATTAGTCCG | -0.505
3 | CCTTACGGGTCACTGAGAGGTTATAGCATTTGGA | 4.55
4 | CCGACTGGGGCAATGTTACCATAACGCACAGCCA | -0.586
5 | AGAATGAGGTTATACATAGATCAGGGAAGAAAGT | 1.5
6 | CCTTCTAGGTCAATGGTCAGCTAAAGCAGCTCGC | 1.16
7 | CGATCTAGGTCAGAACAGGACAGTGAAGGATGAT | 0.316
8 | TGAATGAGGTTAAAGATCAGGGAACGTGGCGTCG | 1.99
9 | AATACAGGGTCACTAAGCCAGAGTAGGTACGAAT | 4.02
10 | GGAACCAGGGCATTCGAGTTGATAGCATGGCGAT | 2.21
11 | GTACCAAGGTGAATAGGTCGTTGTTGAGTAGGCG | 0.825
12 | ATACCAAGGTGATCGTGAGGTCGTTGACACTAAC | 3.35
13 | AATACAGGGCCATCGTAGGCCAGAGTACGCACAG | -0.126
14 | CCTTACGGGTTACGAGGTTATAGCACGACGAGCG | 2.36
15 | TAGCCTAGGTCATTCGGGCCAGTATAGTGTCGGC | 3.94
16 | AGAATGAGATTATTAAGATCAGGGAATTGCGGTC | -0.494
17 | TATACAGGGTTAAAGGCCAGAGTACGAATGTCGA | 2.09
18 | ACAGACAGGTGGGTGAAGGTAACTCAGCTGGACG | -0.163
19 | CAGACTGGGGCAAAGGTTACCATACTCAGTACGA | 1.93
20 | CCAGACAGGTGAAACGTAACTCAGTCTGGTACGC | -0.217

Row | Sequence | PBM binding z-score
21 | TTACCAAGGTGAGCTGAGGACGTTGATCCAACTC | 0.98
22 | CCTACTGGGCCACAGGTCATTGATTCCAATGCTC | 1.99
23 | TTAACAAGGTGAAGGTCGTTGATCCCTCTGTAGA | 1.35
24 | CCTCAAAGTTCAAGGTAACGTAACAGAAAGCAGC | 4.07
25 | TCAAATAGGTAAACAGGTGAAAGTCCGTAAGTTA | 1.18
26 | GCTAGTAGATCAAGGTTAAGAAAGACTAAGCTAA | -0.00199
27 | GCGACTGGGGCATAAGCAGGTTACCATAACTTAA | -0.0344
28 | CCTTACGGGTCACTCCAGGTTATACCATCGGAGT | 4.19
29 | GCTACTAGGTCAACTGATGGTCAGCTAAAGCTCG | 1.79
30 | GCGACTGGGGCAGAGCAGGTTACCATAAGGTTGG | -0.508
31 | CCTATTAGTTGACCATAAGGGCAACCAAAGCTCG | 0.939
32 | GCTGCTAGGTCAGGTTGGCCAGCTAACGGGTACG | 0.052
33 | CCTACTGGGACATCAGGTCATTGATATCAACGTT | 1.99
34 | ACTATTAGTTGAGACGAGCGCAACCGATAGGTTG | -0.385
35 | TCTCGGAGGACACGAAATGTCAGAGCTCGACATC | 0.0899
36 | CCTTCTGGGCCAAGGTCATTGATCAGTCAAAGCA | 3.17
37 | ACTTACGGGTCAATGAGGTTATAGCACGCGTATA | 7.74
38 | TGTCAAATTTCAAAGGTAACGTAAGTATCCACAC | 0.605
39 | AGTCAAAGTGCAGGACGAGGTAACGTAAAGCACG | -0.0485
40 | CGTCGAAGGTCAAGGTCAGTGAAAGAGACTCGAA | 4.25
